Source: PubChem BioAssay
D1 ag: agonists of human D1 dopamine receptor | P21728 | HEK293 T-REx D1 cells, calcium flux, agonist mode | activation, % at 2 µM | hit rate 1% among 360,000 | AID 504660; in the data active = activation above about 30%; note: 0% is about no effect
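Agonism was scored from calcium flux recorded over 180 s (1 read/s) after pintool compound addition, following a 10-cycle baseline. Cells were inducible force-coupled HEK293 TREx D1, plated overnight at 30 C and loaded with no-wash calcium dye.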
D1 PAM: potentiators of human D1 dopamine receptor. P21728. HEK293 TREx D1 cells, calcium flux, dopamine EC20 potentiation. potentiation, % at 10 µM. hit rate 0.036% among 360,000. AID 504651; in the data active = potentiation above about 30%; note: 0% is about no effect
D3 antag: D3 dopamine receptor (human) antagonism; P35462; D3R cells, DiscoveRx beta-arrestin luminescence, antagonist mode; hits give low values; max response, negative = inhibition, %; hit rate 2.5% among 360,000; AID 652054; in the data active = max response below about -50%; note: % is set by controls: 0 for no effect and ±100 for the full control effect
Target sequence (P35462 whole entry, looked up): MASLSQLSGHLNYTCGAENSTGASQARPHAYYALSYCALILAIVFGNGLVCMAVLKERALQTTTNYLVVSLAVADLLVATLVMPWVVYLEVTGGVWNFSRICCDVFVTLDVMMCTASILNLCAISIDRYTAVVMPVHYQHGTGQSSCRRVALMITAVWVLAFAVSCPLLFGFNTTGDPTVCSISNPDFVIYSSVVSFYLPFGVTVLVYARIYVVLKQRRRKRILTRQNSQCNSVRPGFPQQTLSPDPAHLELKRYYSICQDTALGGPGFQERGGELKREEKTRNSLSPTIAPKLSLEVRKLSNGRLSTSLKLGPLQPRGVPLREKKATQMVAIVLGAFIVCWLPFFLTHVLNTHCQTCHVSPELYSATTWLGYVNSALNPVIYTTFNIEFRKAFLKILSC
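Cells expressing the human receptor were seeded at 1500 cells/well, incubated overnight at 37 degrees C in 5% CO2, then exposed to library compounds with dopamine controls for 90 minutes at 37 degrees C before luminescent detection.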
D1 antag: human D1 dopamine receptor antagonism; HEK293 TREx D1 cells, calcium flux, dopamine EC80; hits give low values; hit rate 3.2% among 360,000; AID 504652; P21728; activity change, negative = inhibition, % at 10 µM; in the data active = activity change below about -30%; note: % is set by controls: 0 for no effect and ±100 for the full control effect
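Antagonism measured as reduced calcium response to an EC80 dopamine addition following 180 s compound pre-read; cells were inducible HEK293 Trex D1 plated overnight at 30 C, read kinetically at 1 cycle/sec.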
DRD3 agonist: D3 dopamine receptor (human) agonism; D3R DiscoveRx beta-arrestin cells, luminescence, 90 min; max activation, %; hit rate 0.58% among 410,000; AID 652048; in the data active = max activation above about 30%; note: 0% is about no effect
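Cells at 1500/well, incubated overnight, then treated with pinned compounds (dopamine as control) for 90 min at 37 degrees C. DiscoveRx reagent added for 30 - 60 minutes at room temperature; luminescence read.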
An asterisk follows results filed as active; ? = inconclusive; / = no result shown. Compounds with a hit are over-represented: about 6% of the library has one in this group of screens.

SMILES	D1 ag	D1 PAM	D3 antag	D1 antag	DRD3 agonist
Cc1nn(C)c2c1c(-c1ccccc1)cc(=O)n2CC(=O)NC(C)c1ccccc1 (centres undefined)	1.2	-1.6	/	30.1	-0.6
O=C(CSc1nnc(CNc2ccc(F)cc2)o1)N1CCN(C(=O)c2ccco2)CC1	0.2	1.0	10.0	-5.7	4.9
COc1ccc(-n2c3c(cc(-c4nc(-c5ccc(Cl)cc5)cs4)c2=O)C(=O)CC(C)(C)C3)cc1	-2.5	5.5	/	-2.9	-6.7
COc1cccc(N2CCN(Cc3nc4ccccc4c(=O)[nH]3)CC2)c1	2.3	-1.9	-1.4	-61.8*	-8.8
Cc1ccc(-n2c(=O)c3c(c4cc(C)ccc4n3C)n(CC(=O)Nc3c(C)cccc3C)c2=O)cc1	1.5	-1.9	/	-29.6	-7.0
CCOc1ccc(NC(=O)CSc2nnc(CC)c(CC)n2)cc1	1.6	4.0	/	-2.9	5.6
O=C(Nc1ccc(F)cc1)Nc1ccc([N+](=O)[O-])cn1	2.5	7.3	-10.9	8.8	-3.6
CCc1nc2ccc(C(=O)Nc3cc(-c4ccccc4)ccc3OC)cn2c1N(CCN(C)C)CC1CC1	/	/	-69.0*	/	-18.9
COc1cccc(C(=O)Oc2c(Br)cc(Br)cc2/C=N/NC(=O)c2cc(C)[nH]n2)c1	9.7	-2.7	-12.0	-32.3*	-3.2
Cc1ccc(C(=O)NC(=S)NNC(=O)c2cccc([N+](=O)[O-])c2)cc1	50.1*	-0.1	55.0	-3.2	1.9
Cc1nn(CC(=O)Nc2cccc(C(F)(F)F)c2)c(=O)c2nn(-c3ccccc3)c(C)c12	1.2	-2.6	/	6.5	4.9
Cc1ccc(CNC(=O)C2CCN(c3nc4ccccc4n(C)c3=O)CC2)cc1	0.1	4.5	/	-10.5	5.0
O=C(NCCCn1ccnc1)c1cccc(S(=O)(=O)Nc2ccc(Br)cc2)c1	51.2*	5.0	-20.7	7.5	-5.2
CCOc1ccc(NC(=O)Cn2cc(C(=O)c3ccc(CC)cc3)c(=O)c3cc(C)ccc32)cc1	1.0	1.1	/	11.2	0.0
C=C(C)CSc1nc2sc3c(c2c(=O)n1-c1ccccc1)CCC(C)C3 (centres undefined)	-0.6	-0.6	/	-3.5	20.4
OCCN1CN=C(Nc2nc3ccccc3o2)NC1	0.3	0.6	15.2	-42.1*	0.2
O=C(NC(Nc1nc2ccc([N+](=O)[O-])cc2s1)(C(F)(F)F)C(F)(F)F)c1cccnc1	35.9*	-11.0	-20.2	-34.9*	-2.8
c1ccc(CNc2nc(N3CCN(Cc4ccccc4)CC3)nc3ccccc23)cc1	7.6	-14.1	-93.0*	-34.8*	-29.7
O=C(Nc1ccccc1Cl)C(Cl)C(=O)c1ccccc1 (centres undefined)	6.1	-9.2	-25.1	-5.2	-12.9
CN(NC(=O)Nc1ccc(Cl)cc1)c1ncc(C(F)(F)F)cc1Cl	/	/	?	/	-10.5
Cc1nc2ccccc2c(=O)n1CCc1ccccc1	0.3	-6.0	?	5.1	1.4
COc1ccccc1CNC(=O)CCCn1c(=O)c2ccccc2n(Cc2ccccc2C#N)c1=O	-1.9	2.2	/	-23.8	-15.6
CC1CN(S(=O)(=O)c2cccc(C(=O)OCc3cc(=O)oc4cc(O)ccc34)c2)CC(C)O1 (centres undefined)	1.0	-6.7	-55.9*	-7.7	-10.2
CCC1=Nc2cc(C(=O)NC3CCCC3)ccc2Sc2ccc(Cl)cc21	5.3	-4.7	/	-33.8*	-13.7
O=C(NCCc1ccc(Cl)cc1)c1ccc2c(c1)OCCO2	2.4	-7.4	12.5	-36.7*	5.0
SMILES	D1 ag	D1 PAM	D3 antag	D1 antag	DRD3 agonist
COc1ccc(CNC(=O)Cn2ccc3cc(S(=O)(=O)N4CCCCC4)ccc32)c(OC)c1	-0.6	-1.6	/	4.1	-3.8
O=C(NNC(=S)NC(=O)C12CC3CC(CC(C3)C1)C2)c1ccncc1	136.1*	-5.0	3.6	0.0	2.4
CCCN(CCC)C(=O)Cn1c(=O)n(-c2ccc(Cl)c(Cl)c2)c(=O)c2c(C)c(C(=O)N(C)C)sc21	-0.5	0.1	/	9.5	-2.7
CC(=O)Nc1nonc1-c1nnc(SCC(=O)Nc2ccc(F)cc2F)n1-c1ccccc1	-1.7	0.1	/	4.0	6.3
COc1ccc(Cl)cc1NC(=O)Cn1ncc2c3ccccc3n(Cc3ccccc3)c2c1=O	0.2	-2.5	/	-8.0	-13.7
CCOc1ccc(C2C(=O)N(C3CCCCCC3)CC(=O)N2CCc2ccc(Cl)cc2)cc1OC (centres undefined)	-1.9	-1.1	/	7.9	-19.3
Cc1ccc(Nc2ncnc3c2nnn3Cc2ccccc2)cc1	4.4	0.0	5.1	7.4	30.1*
Cc1ccc(N2C(=O)CCSC23C(=O)N(Cc2ccc(F)cc2)c2ccccc23)cc1 (centres undefined)	1.0	-2.4	/	8.9	1.7
Cc1ccc(C(CNC(=O)c2ccco2)N2CCN(C)CC2)cc1 (centres undefined)	-0.3	-19.0	-56.9*	-12.5	-9.0
CC1CCN(CCc2nc3cc(NC(=O)COc4ccccc4)ccc3n2C)CC1	2.1	0.6	-70.6*	6.7	-15.0
Cc1ccc(C(C)C)c(OCc2nn(CC(=O)c3ccc(Cl)cc3)c3[n+]2CCCCC3)c1	25.8	-1.0	-51.6*	6.4	-16.5
O=C(NC(=S)Nc1ccc(Cl)cc1)c1ccccc1	13.4	-5.4	0.6	-53.2*	2.1
Nc1nc(CN2CCN(c3ccccc3F)CC2)nc(N2CCCc3ccccc32)n1	0.6	-5.7	-23.7	-23.5	31.9*
CCN(CC)c1ccc(NC(=O)Cn2cc3c(n2)CCCC3)c(C)c1	2.0	-1.1	/	10.9	-9.1
CCC1CCCCN1C(=O)Cn1c(=O)n(CC2CCC(C(=O)NC)CC2)c(=O)c2sccc21 (centres undefined)	2.1	-1.3	/	-0.4	7.2
O=C(CN1CCN(Cc2ccc3c(c2)OCO3)CC1)N1CCc2[nH]c3ccc(F)cc3c2C1	34.1*	-0.9	?	-27.3	-7.3
O=C(NCC1CCOCC1)c1ccc2nc(Cc3cccc(Cl)c3)oc2c1	-0.9	-22.8	1.9	-53.2*	-8.6
Cc1ccc(OCCNC(=O)c2cccc(S(=O)(=O)NCc3ccccc3)c2)cc1	40.6*	-1.8	6.3	-34.5*	-12.6
Fc1ccc(NC(=S)NN=C2CCCCCC2)cc1	1.3	-3.0	-149.6*	-16.3	-6.4
O=C1c2cccc3cccc(c23)C(=O)N1CCO	/	/	0.0	/	2.5
Cn1c2cc(S(C)(=O)=O)sc2c2cnn(Cc3ccccc3F)c(=O)c21	7.2	17.6	/	-23.9	/
Cc1ccc(CNc2ncnc3onc(-c4ccc(F)cc4)c23)cc1	31.9*	-5.2	/	-23.8	0.4
O=C(COC(=O)CNS(=O)(=O)c1ccc(Br)cc1Cl)NCCc1ccccc1	2.5	-6.5	6.9	-33.8*	2.1
Cc1oc(-c2cccs2)nc1CN1CCC(CO)(CCOc2ccccc2)CC1	18.7	-3.0	-89.0*	24.5	-11.8
COc1ccc(-n2nc(C(=O)Nc3ccc(C)cn3)c3c4ccccc4n(C)c3c2=O)cc1Cl	-0.1	4.8	/	-3.5	-4.1
